The term inhibition denotes the drop in the measured response relative to a control, in per cent.

For 99 molecules, inhibition results are on record in PubChem BioAssay AID778 (Sanford-Burnham Center for Chemical Genomics, 2007).

Hit rate of the full screen: of about 96,000 compounds, about 20,000 (21%) were called active.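 Rule for the calls: active = CYP2C19 inhibition above a set limit at 5 µM in the primary screen (cut at about 50% in these data); inactive = the rest.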 Only a sample is shown.

Cytochrome P450 2C19 (Homo sapiens), sequence (P33261 whole entry, looked up): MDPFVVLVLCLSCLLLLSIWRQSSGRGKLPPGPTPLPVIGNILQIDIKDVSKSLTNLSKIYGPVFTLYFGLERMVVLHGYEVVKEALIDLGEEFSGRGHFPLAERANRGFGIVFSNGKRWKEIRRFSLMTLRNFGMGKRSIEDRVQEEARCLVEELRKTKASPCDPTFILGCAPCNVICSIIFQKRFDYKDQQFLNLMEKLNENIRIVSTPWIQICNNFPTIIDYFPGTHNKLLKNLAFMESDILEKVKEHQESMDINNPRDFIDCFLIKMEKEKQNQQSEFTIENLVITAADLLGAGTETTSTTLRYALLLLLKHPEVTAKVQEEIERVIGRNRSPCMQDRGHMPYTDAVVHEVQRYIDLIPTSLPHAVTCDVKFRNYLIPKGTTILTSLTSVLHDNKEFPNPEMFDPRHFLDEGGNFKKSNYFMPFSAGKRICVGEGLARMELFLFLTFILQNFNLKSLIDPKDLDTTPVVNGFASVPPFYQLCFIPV

This test has as its target Cytochrome P450 2C19 (Homo sapiens) (UniProt P33261). Put plainly: blockers of cytochrome P450 2C19 activity – biochemical, luminescence, ADME assay, primary screen (AID 778).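 Note: plate controls were negative control wells for no effect and 2.5 mM tranylcypromine positive control for full effect.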 The conditions noted are these: CYP2C19 Supersomes, luciferin-H EGE luminescence, 30 min; at 5 µM; active compounds read high.
In the case of `COCCn1c(CN(Cc2ccccc2)Cc2ccccc2)nc2c1c(=O)n(C)c(=O)n2C`, the inhibition was 76.4% (active).
In the case of `CCCOc1ccc(-c2nc(N)n[nH]2)cc1` it was 5.8% (inactive); in that of `Cc1ccc(N2C(=O)C(Cc3ccccc3)NC2=S)cc1` (centres undefined), 39.4% (inactive); in that of `CC1CCCN(C(C(=O)Nc2ccc(C(C)C)cc2)c2ccc3c(c2)OCO3)C1` (centres undefined), 17.7% (inactive).
In the case of `Cc1ccc(Oc2nc3ccccc3n3c(C)nnc23)cc1` it was -14.5% (inactive); in that of `COc1ccccc1-c1c(C)nn2c(C)c(C(C)=O)cnc12`, 55% (active).
The result for `COc1ccc(Br)cc1S(=O)(=O)N1CCN=C1C` reads 40.3% (inactive).
As for `CC1=C(C)CC(C(=O)NNC(=O)c2ccccc2O)C(C(=O)O)C1` (centres undefined), the inhibition was -7.2% (inactive).
The result for `O=C(NCCOc1ccccc1)c1ccccc1` reads 60.7% (active).
In the case of `Cc1cc2[nH]ncc2cc1NC(=S)NC(=O)c1ccccc1` it was 99.2% (active).
Consider `Nc1nnc(SCCN2C(=O)c3ccccc3S2(=O)=O)s1`, for which the inhibition is 29% (inactive).
The result for `NC(=O)c1ccccc1NC(=O)c1ccccc1F` reads -8.5% (inactive).
In the case of `Cc1cc(Br)ccc1NC(=O)C1CCCO1` (centres undefined) it was 46.4% (inactive); in that of `CC1CC(C)CN(C/C=C/c2ccccc2[N+](=O)[O-])C1` (centres undefined), 29.7% (inactive).
The result for `CN(C)c1ccnc(Oc2ccc(F)cc2)c1C#N` reads 32.1% (inactive).
Regarding `Cc1ccc(Cc2cnc(N)s2)o1`, the inhibition is 8.3% (inactive).
The result for `O=C(Nc1ccc(Oc2ccccc2)cc1)c1ccco1` reads 59.9% (active); that for `O=C(Nc1nncs1)c1ccccc1NS(=O)(=O)c1cccs1`, 46.2% (inactive).
Turning to `COC(=O)c1ccccc1NC(=O)Cn1nc(C(F)(F)F)c2c1CCC2`, the inhibition is 36.4% (inactive).
The result for `COc1ccc(C(F)(F)F)cc1N/C=C\c1nnnn1-c1ccc(C)cc1` reads 40.8% (inactive); that for `COC(=O)c1[nH]c2ccccc2c1NC(=O)CN1CCCc2ccccc21`, 26% (inactive); that for `Cc1c(NC(=O)/C=C/C(=O)O)cccc1[N+](=O)[O-]`, 26.2% (inactive).
The result for `Cc1oc(-c2ccccc2Cl)[n+]([O-])c1C` reads 8.4% (inactive).
In the case of `Cn1c(=NC(=O)c2cnccn2)sc2ccccc21` it was -2.4% (inactive).
For `CCc1c(C)sc(NC(=O)c2cccs2)c1C(N)=O`, the inhibition was 84.1% (active).
In the case of `CCN1C(=O)C(CC(=O)Nc2cc(C)ccc2C)SC1=Nc1ccc(S(N)(=O)=O)cc1` (centres undefined) it was 17.6% (inactive); in that of `COc1cc(C2C(C(=O)OCCC#N)=C(C)NC3=C2S(=O)(=O)c2ccccc23)cc(OC)c1OC` (centres undefined), 15.8% (inactive); in that of `O=C(CCS(=O)(=O)c1ccccc1)Nc1nc2c(s1)CCCC2`, 73.9% (active).
`CC(C)Oc1ccc(C(=O)NC(C)(C)CO)cc1`: the inhibition was 3.7% (inactive).
In the case of `CCCCc1cc(=O)oc2cc(C)cc(OCc3nn[nH]n3)c12` it was 11.2% (inactive); in that of `O=C(/C=C/c1cc2c(cc1Br)OCO2)NCc1ccc(Cl)cc1`, -11.1% (inactive); in that of `CC(C)n1c(SCC(=O)Nc2ccccc2N2CCCCC2)nc2c1c(=O)n(C)c(=O)n2C`, 40.4% (inactive).
The result for `Cc1noc(C)c1C(=O)OCC(=O)/C=C1\N(C)c2ccccc2C1(C)C` reads 60.2% (active); that for `CCN(CC)C(=O)CSc1nnc(C2CCCCC2)o1`, 8.6% (inactive).
In the case of `O=C(NCc1ccccn1)c1ccc2nc(-c3ccco3)c(-c3ccco3)nc2c1` it was 43.6% (inactive); in that of `COc1ccccc1/C=C/C1=NC(=C\N(C)C)/C(=O)O1`, 19.5% (inactive); in that of `N#CC1=C(SCc2ccc(C#N)cc2)N=C(N)C(c2nc(-c3ccccc3)cs2)C12CCCCC2` (centres undefined), 92.9% (active).
Take `CCOC(=O)C1=C(C)NC(C)=C(C(=O)OCC)C1c1ccccn1`: the inhibition was 50.3% (active).
The result for `O=C(CSC1=Nc2ccccc2C2=NC(c3ccccc3)C(=O)N12)NCC1CCCO1` (centres undefined) reads 29.1% (inactive); that for `CCOc1ccc(OCC)c(NC(=O)C(NS(=O)(=O)c2ccc3c(c2)oc(=O)n3C)C(C)C)c1` (centres undefined), 20.9% (inactive).
In the case of `COc1ccc(N(CC(=O)N/N=C/c2cccc3c2OCCO3)S(=O)(=O)c2ccc(NC(C)=O)cc2)cc1` it was 33.4% (inactive); in that of `COc1cccc(N(CC(=O)Nc2cccc(N(C)S(C)(=O)=O)c2)S(C)(=O)=O)c1`, 35.8% (inactive).
Turning to `CC1CC(c2ccccc2)n2nc(NC(=O)c3cccs3)nc2N1` (centres undefined), the inhibition is 7.3% (inactive).
Take `Cc1nc2nc3c(cn2n1)C(=O)CC(c1ccccc1)C3` (centres undefined): the inhibition is 99.6% (active).
For `CCCCn1c(=S)[nH]c2ncccc2c1=O`, the inhibition was 10.8% (inactive).
As for `CCOc1cccc(=O)c2c(C)n(CC3CCCO3)c(C)c12` (centres undefined), the inhibition is 92.1% (active).
For `c1ccc(Nc2nc(N3CCOCC3)c3ccccc3n2)cc1`, the inhibition is 55.6% (active).
In the case of `O=C(COC(=O)CCc1c[nH]c(=O)[nH]1)Nc1ccccc1Cl`, the inhibition was -10% (inactive).
Consider `COc1ccc(C(=O)Nc2ccc(S(=O)(=O)Nc3onc(C)c3C)cc2)cc1OC`, for which the inhibition is 15.5% (inactive).
Turning to `Cc1ccc2c(C(=O)CN3CCCC3)c(C)[nH]c2c1`, the inhibition was 26.2% (inactive).
In the case of `CC1CCCCC1NC(=O)CCS(=O)(=O)c1cccc2nonc12` (centres undefined) it was 27.7% (inactive); in that of `N#Cc1nc(COc2ccc(-c3ccccc3)cc2)oc1NCc1cccnc1`, 51.7% (active).
In the case of `CC/S(CC1CC1(Cl)Cl)=N\S(=O)(=O)c1ccc(C)cc1` (centres undefined) it was 9.6% (inactive).
The result for `Cc1oc2nc(SCC(=O)NCc3cccnc3)nc(N)c2c1C` reads 8% (inactive); that for `COC(=O)c1ccc(N(CC(=O)NC2CCCC2)C(=O)CNC(=O)c2ccco2)cc1`, -6.6% (inactive); that for `Cc1cccc(NC(=O)c2ccc3ccccc3n2)n1`, 22.7% (inactive).
Take `COCCCNC(=O)COc1cc(C)c(Cl)c(C)c1`: the inhibition is 86.2% (active).
`CCCc1nc2ccccc2c(=O)n1NC(=O)c1c(O)c2ccccc2[nH]c1=O`: the inhibition was -11.7% (inactive).
As for `O=C(NCC1CCCO1)c1ccc2ccccc2n1` (centres undefined), the inhibition is -2.7% (inactive).
The result for `CCn1c(CSc2nncn2-c2ccc(OC)cc2)nc2cc(S(=O)(=O)N(C)C)ccc21` reads 21.5% (inactive); that for `CC(C)(C)C(=O)c1cnc(Nc2ccccc2)s1`, 36.7% (inactive).
In the case of `Cc1noc(NS(=O)(=O)c2ccc(N3CC(O)=C(c4ccccc4)C3=N)cc2)c1C` it was -16.7% (inactive).
In the case of `COc1ccc(-c2cc3nc(C)c(CCC(=O)NC(C)CCc4ccco4)c(C)n3n2)c(OC)c1` (centres undefined) it was 30.5% (inactive); in that of `Cc1cccc(Cn2c(SCCO)nc3c2c(=O)n(C)c(=O)n3C)c1`, 51.7% (active).
For `O=c1[nH]c(=O)n(Cc2ccco2)c2c1C(C(F)(F)F)(C(F)(F)F)N=C(c1ccco1)N2`, the inhibition is -12.6% (inactive).
For the molecule `Cc1csc(OCC(=O)Nc2ccc(C)c(C)c2)n1`, the inhibition is 15.8% (inactive).
As for `COc1cccc(OC)c1C(=O)Nc1nnc(C(C)C)s1`, the inhibition is -6.4% (inactive).
The result for `CC(C)CCn1c(CN(C)Cc2ccccc2)nc2c1c(=O)n(C)c(=O)n2C` reads 42.8% (inactive).
For the molecule `c1coc(-c2nc3nc4ccccc4n3nc2-c2ccco2)c1`, the inhibition is -23.4% (inactive).
`CCOC(=O)N1CCC(Nc2c(NCCCN3CCN(CC)CC3)c(=O)c2=O)CC1`: the inhibition is 4% (inactive).
In the case of `O=C(NCc1ccc(Cl)cc1)c1cc2c(nc3sccn32)s1` it was 14.8% (inactive); in that of `Cc1c(Br)cc(C(=O)N2CCCCCC2)c(C)c1C`, 96% (active); in that of `O=C(NC1CCCCC1)c1cc([N+](=O)[O-])ccc1N1CCOCC1`, -1.9% (inactive).
In the case of `CC1(C)CC(=O)C2=C(C1)NCN(CCCN1CCOCC1)C2` it was -0.8% (inactive); in that of `COc1ccc(-c2oc3ncn(Cc4ccco4)c(=N)c3c2-c2ccc(OC)cc2)cc1`, 33.8% (inactive).
In the case of `CC(=O)c1cc2c(cc1N)OCO2` it was 5.3% (inactive); in that of `COc1ccc(N2CCN(Cc3ccc(Br)s3)CC2)cc1`, 96.1% (active); in that of `Cc1cccc(-n2c(N)c(C(=O)N3CCN(C)CC3)sc2=S)c1`, 6.5% (inactive).
Regarding `Cc1ccc(S(=O)(=O)N(C)CC(=O)NC2CCCC2)cc1`, the inhibition was 11.9% (inactive).
The result for `CC(=O)c1sc2nc(SCC(=O)N3CCCCC3)[nH]c(=O)c2c1C` reads 15.5% (inactive); that for `CCC(=O)N(Cc1ccccc1)c1ccccn1`, -5.8% (inactive).
Take `COc1ccc(CCn2nnnc2C(c2ccccc2)N2CCN(C)CC2)cc1OC` (centres undefined): the inhibition was 2.7% (inactive).
The result for `O=C1CSC(c2ccccc2)N1c1nc(-c2ccc(Cl)cc2Cl)cs1` (centres undefined) reads -2.8% (inactive).
Turning to `CCOC(=O)c1cn(CC(=O)Nc2ccc(C(C)C)cc2)nn1`, the inhibition was 62% (active).
For the molecule `Cc1cc(C)cc(NS(=O)(=O)c2ccc(Oc3ncc(C(F)(F)F)cc3Cl)cc2)c1`, the inhibition was 9.5% (inactive).
For the molecule `O=S(=O)(NCc1cccnc1)c1ccc(Cl)nc1`, the inhibition was 13.3% (inactive).
In the case of `Cc1nc2ccccc2c(=O)n1CCCn1ccnc1` it was 50.8% (active); in that of `N#C/C(=C(\O)CCl)c1nnc2n1CCCCC2`, 3.5% (inactive); in that of `COc1ccc(S(=O)(=O)N2CCC(C(=O)N3CCc4ccccc4C3)CC2)cc1OC`, 53.6% (active).
The result for `N=c1c2c3c(sc2ncn1N)CCCCC3` reads -16% (inactive); that for `CC1(C)CC(=O)c2sc(N)nc2C1`, 23.6% (inactive); that for `COc1ccc(CC(=O)n2nc(-c3cccnc3)nc2N)cc1`, 22.6% (inactive).
In the case of `O=C(Nc1ccc(Sc2ccc(Br)cc2)cc1)c1ccco1` it was 6.9% (inactive); in that of `COc1ccccc1CNC(=O)c1ccc(SC)cc1OC`, 78.9% (active); in that of `Cc1c(CN2CCC(C)CC2)c(=O)n(-c2ccccc2)n1C`, -0.1% (inactive).
As for `CCn1c(SCC(=O)Nc2nccs2)nnc1-c1ccncc1`, the inhibition is 66.7% (active).
The result for `O=C(CCc1ccc(S(=O)(=O)NC2CCCCC2)cc1)NCc1ccccc1` reads 63.1% (active); that for `O=c1nc2s/c(=C\c3ccco3)c(=O)n2nc1Cc1ccccc1`, -5.5% (inactive).
Turning to `CC1=NCCN1S(=O)(=O)c1ccc(Br)c(C)c1`, the inhibition is 27.7% (inactive).
